Laboratory results as given in paper PMC4552634, “A New Set of Chemical Starting Points with Plasmodium falciparum Transmission-Blocking Potential for Antimalarial Drug Discovery” (PLoS ONE, 2015).
Screen size: about 13,000 compounds; about 3,200 (25%) showed an effect of 50% or more. The list shows a part of the results.

These molecules were tested on P. falciparum stage V gametocytes. Details: 48 h, 5 µM; inhibitor.
Set-up: BacTiter-Glo ATP luminescence viability of purified stage V gametocytes in 384-well plates, per cent inhibition versus DMSO

| Compound | % Inhibition [%] |
| --- | --- |
| O=C(NCC1CCN(Cc2cccc(C(F)(F)F)c2)C1)c1cc(-c2cccc(Cl)c2)cs1 (stereo not drawn) [TCMDC-134485] | 50.21 |
| COc1cc(OC)cc(C(=O)N2CCOC(CCN3CCC(c4ccccc4)CC3)(c3ccc(Cl)c(Cl)c3)C2)c1 (stereo not drawn) [TCMDC-135348] | -85.08 |
| O=[N+]([O-])c1ccc(C2=NN(S(=O)(=O)c3c(Cl)cc(Cl)cc3Cl)CCCC2)cc1 [TCMDC-135423] | -33.18 |
| O=C(/C=C/c1ccc(Cl)c(Cl)c1)N1CCC(CN2CCC(c3c[nH]c4ccncc34)CC2)CC1 [TCMDC-140074] | 108.3 |
| COc1cc(OC)cc(C(=O)Nc2nc(-c3ccc(NC(=O)c4ccccc4)cc3)cs2)c1 [TCMDC-125112] | -27.73 |
| c1ccc(CN2CCC(NCc3ccc(-c4cccc(CNC5CCCC5)c4)cc3)CC2)cc1 [TCMDC-140491] | 106.1 |
| O=[N+]([O-])c1ccc(Oc2c(Cl)cc(S(=O)(=O)N3CCC(CN4CCC(c5c[nH]c6ccccc56)CC4)CC3)cc2Cl)c(Cl)c1 [TCMDC-140169] | -22.29 |
| O=C(/C=C/c1ccc(Cl)cc1)Nc1ccc2nc(CN3CCCC3)ccc2c1 [TCMDC-135629] | -22.56 |
| O=C(N[C@@H](CC1CCCCC1)C(=O)NCCN1CCCC1)c1ccc(O)c(-c2ccc(Cl)c(Cl)c2)c1 [TCMDC-140830] | 4.598 |
| CCOC(=O)c1ccc(NC(=O)N(Cc2ccc(-c3ccc(CN4CCNCC4)cc3)cc2)Cc2cccnc2)cc1 [TCMDC-139650] | 18.76 |
| Fc1ccc2[nH]c(-c3cccc(-c4cccc(CNCCN5CCNCC5)c4)c3)nc2c1 [TCMDC-132860] | 97.72 |
| Cc1cc2ncn(-c3nccc(NCc4ccc(F)cc4)n3)c2cc1C [TCMDC-135877] | 11.81 |
| CN(C)Cc1cccc(-c2ccc(NC(=O)c3ccc4c(=O)n(C5CCCCC5)cnc4c3)cc2)c1 [TCMDC-132367] | -36.18 |
| O=C(c1cc(-c2ccco2)[nH]n1)N1CCN(S(=O)(=O)c2ccc(Br)cc2)CC1 [TCMDC-124699] | -28.22 |
| N#Cc1ccc(CN2CCC(Oc3ccc(NC(=O)c4ccco4)cc3Cl)CC2)cc1 [TCMDC-133957] | 8.133 |
| COc1ccc(S(=O)(=O)NC2CCN(c3cc(C)nc(Nc4cccc(C#N)c4)n3)CC2)cc1 [TCMDC-134215] | 11.7 |
| CN1CCCc2ccc(NC(=O)c3cnc(-c4ccccc4)cn3)cc21 [TCMDC-141218] | -34.46 |
| CC(C)n1ncc2c(C(=O)N3CCCc4ccccc43)cc(-c3ccccc3)nc21 [TCMDC-125456] | 70.11 |
| O=S(=O)(NC1=NCCC1)c1cccc(Nc2nc(C(F)(F)F)nc3ccccc23)c1 [TCMDC-124821] | -4.384 |
| CCCCCCn1c2c(c(=N)c3c1CCC3)CCC2 [TCMDC-125620] | 20.05 |
| O=C(Nc1cccc(CN2CCCN(Cc3ccc4c(c3)OCO4)CC2)c1)c1ccc(Cl)c(Cl)c1 [TCMDC-141820] | -97.11 |
| N=c1n(CCN2CCCCC2)c2ccccc2n1CC(=O)c1cccc([N+](=O)[O-])c1 [TCMDC-123516] | -26.88 |

| Compound | % Inhibition [%] |
| --- | --- |
| COc1cc(NC(=O)CCCN2CCN(c3cccc(Cl)c3Cl)CC2)ccc1N1CCN(C(C)C)CC1 [TCMDC-136697] | 87.5 |
| Cc1cc(OCC2CCCO2)c2cc(NC(=O)C(=O)Nc3ccc4nc(C)cc(OCC5CCCO5)c4c3)ccc2n1 (stereo not shown) [TCMDC-139970] | -0.178 |
| O=C(NCCc1ccc(O)cc1)n1c2ccccc2c2ccccc21 [TCMDC-138166] | -0.5781 |
| O=C(/C=C/c1ccc(Cl)c(Cl)c1)NCCCCCN1CCCN(C(=S)Nc2cccc(Cl)c2)CC1 [TCMDC-135894] | 9.594 |
| COc1ccc(-c2cc(NCc3ccc(-n4ccnc4)cc3)nc(Nc3ccccc3)n2)cc1 [TCMDC-133466] | 0.1166 |
| Cc1onc(-c2ccccc2)c1-c1nc(NCc2ccccc2Cl)no1 [TCMDC-134205] | -12.6 |
| CC(=O)Nc1ccc(C(=O)Nc2cccc(-c3cccc(-c4nc5ccccc5[nH]4)c3)c2)cn1 [TCMDC-136820] | 6.09 |
| CC[C@H]1CN2CC[C@H]1C[C@H]2[C@H](O)c1cc(-c2ccc3ccccc3c2)nc2ccc(OC)cc12 [TCMDC-141213] | 91.14 |
| O=C(Nc1nc2cc(S(=O)(=O)NCCCN3CCOCC3)ccc2n1CCCn1ccnc1)c1ccc(Cl)cc1 [TCMDC-141624] | 31.25 |
| Cc1cc(N2CCN(C(=O)OC(C)(C)C)CC2)ccc1N [TCMDC-125886] | -87.61 |
| Cc1ccc(N)cc1-c1nc(NC2CC(C)(C)NC(C)(C)C2)nc2c1ccc(=O)n2-c1c(F)cccc1F [TCMDC-135790] | 57.86 |
| Clc1ncnc2scc(-c3ccc(Br)cc3)c12 [TCMDC-125318] | -35.26 |
| COc1cc(NCCCNC(=O)c2ccc(Cl)c(Cl)c2)nc2ccccc12 [TCMDC-140373] | -10.34 |
| CCc1cn2c3c(cc(C(=O)N[C@@H](Cc4ccccc4)[C@H](O)CNC4CCCCC4)cc13)N(CC)S(=O)(=O)CC2 [TCMDC-135572] | 99.29 |
| CC(CNc1ccnc(Nc2ccc3[nH]c(=O)[nH]c3c2)n1)c1ccccc1 (stereo not drawn) [TCMDC-136806] | -16.39 |
| Cc1cc(=O)c2cc(Oc3ccc(OC(F)(F)F)cc3)ccc2[nH]1 [TCMDC-138906] | 0.2157 |
| NC(=O)c1ccsc1NC(=O)CNC(c1ccccc1)c1ccc(Cl)cc1 (stereo not drawn) [TCMDC-125330] | 14.63 |
| Cl.Nc1ccnc2ccc(OCCCCCCc3ccccc3)cc12 [TCMDC-139072] | -2.454 |
| Oc1ccc(-c2ccccc2)cc1CN1CCCCC1 [TCMDC-125510] | 85.49 |
| Cc1ccc(C(=O)N2CCc3cc4nccc(N5CCN6CCC[C@H]6C5)c4cc32)cc1 [TCMDC-140036] | -10.33 |
| O=c1ccc(-c2nc3cc(Cl)c(Cl)cc3n2Cc2ccc(Cl)cc2Cl)c[nH]1 [TCMDC-124041] | 6.921 |
| N=c1n(CCN2CCCCC2)c2ccccc2n1CC(O)c1ccc(Cl)c(Cl)c1 (stereo not shown) [TCMDC-124064] | 91.16 |

| Compound | % Inhibition [%] |
| --- | --- |
| CNc1ccc(CNCc2cccc(-c3ccc(-c4nc5c(C)cccc5[nH]4)cc3)c2)cc1 [TCMDC-132979] | -24.36 |
| Cc1cc(N[C@@H](Cc2ccccc2)C(=O)NCCOc2ccccc2)nc(NCCc2ccccn2)n1 [TCMDC-134748] | 75.62 |
| C=C(C)Cn1cc(C2CCN(CCN3CCC(CNC(=O)c4ccc(-c5ccc(C#N)cc5)cc4)CC3)CC2)c2ccccc21 [TCMDC-138854] | 103.5 |
| O=C1c2ccc([N+](=O)[O-])cc2C(=O)N1c1ccc2[nH]ncc2c1 [TCMDC-131599] | -5.185 |
| Cc1cc(CNCCCCCCNCc2ccc(-c3ccccc3)cc2)ccc1O [TCMDC-140412] | 99.09 |
| COc1ccc(NC(=O)N2CCN(CCCCCNC(=O)/C=C/c3ccc(C(F)(F)F)cc3)CC2)cc1Cl [TCMDC-136097] | -39.25 |
| Fc1cccc(Nc2nc(NCc3ccc4ccsc4c3)nc(Nc3cccc(F)c3)n2)c1 [TCMDC-135140] | 55.41 |
| Cc1cc2ncn(-c3ccnc(N4CCN(CCCN5CCCC5)CC4)n3)c2cc1C [TCMDC-136311] | 9.256 |
| COCCN1CCC(CNCC(C)(C)c2nc(-c3ccc(Cl)c(O)c3)c(-c3ccncc3)[nH]2)CC1 [TCMDC-140898] | -79.12 |
| CCCC1(NC[C@@H](O)[C@H](Cc2ccccc2)NC(=O)c2cc(NCC)cc(N3CCCCS3(=O)=O)c2)CCCC1 [TCMDC-135261] | 38.92 |
| Cc1cccc2[nH]c(-c3cccc(-c4ccc(NC(=O)C5CCN(C)CC5)cc4)c3)nc12 [TCMDC-132189] | 100.5 |
| CC(C)Cc1csc(NC(=O)C=Cc2ccco2)c1C(=O)O [TCMDC-125660] | 6.698 |
| COc1ccc2c(c1)CC(NCc1ccc(-c3ccc4nc[nH]c4c3)cc1)C2 (stereo not shown) [TCMDC-133483] | 36.76 |
| CNC(=O)Cc1ccc(C(=O)Nc2cccc(-c3cccc(-c4nc5c(C)cccc5[nH]4)c3)c2)cc1 [TCMDC-137075] | -29.46 |
| Cc1cc2nc(-c3ccc(C(=O)NCCCc4ccccc4)cc3)[nH]c2cc1C [TCMDC-140429] | -39.85 |
| N#Cc1ccc(N[C@@H](CC2CCCCC2)C(=O)Nc2ccc(-c3ccccc3)cc2)c2ccccc12 [TCMDC-136629] | 57.71 |
| CCn1ccc2c(N3CCCS3(=O)=O)cc(C(=O)N[C@@H](Cc3ccccc3)[C@H](O)CNC(C)(C)CCCC(C)C)cc21 [TCMDC-135312] | 65.79 |
| CCCN1CCCN(Cc2cccc(NC(=O)c3ccc(-c4ccccc4)cc3)c2)CC1 [TCMDC-141843] | -30.15 |
| CCOc1cccc(C(=O)Nc2cccc(CN3CCCN(Cc4cccc(O)c4)CC3)c2)c1 [TCMDC-141861] | -4.748 |
| Cc1cc(C)cc(OCC(O)CN(Cc2cc(Cl)cc(Cl)c2)C(=O)Nc2ccccc2Cl)c1 (stereo not shown) [TCMDC-141476] | 13.96 |
